Among the data in PubChem BioAssay (NCI) are growth values, retold here.

Several values for one entry are separate records, joined by “and”; a condition that tells them apart may be missing. Identical values can stand only once. This is part of a sample that, as a whole, favours compounds with a hit. Of some 83,000 tested, about 20% had one in any assay.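 The test compound was applied at a single concentration to cells in 96-well plates for 48 hours, and percent growth was recorded.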 Activity calls are given as the source filed them. Rule for the calls: active = growth percent below 10; inactive = the rest.

What all share (assay): NCI-60 one-dose screen, 48 h (100 = growth as untreated, 0 = no growth, -100 = all killed)
Common to all, as to settings: 10 µM unless noted

Assay [1] concerns SR leukemia.
Assay [2] has as its system RPMI-8226 leukemia.
Assay [3] concerns OVCAR-8 ovarian.
In assay [4] the test system is OVCAR-5 ovarian.
The subject of assay [5] is OVCAR-4 ovarian.
Assay [6] concerns SK-OV-3 ovarian.
Assay [7] concerns IGROV1 ovarian.
Assay [8] has as its system OVCAR-3 ovarian.
The subject of assay [9] is HS 578T breast.
Assay [10] has as its system NCI/ADR-RES ovarian.

Regarding `COc1ccc(-c2[nH]c3ccccc3c2-c2ccc(OC)cc2)cc1`, the growth in [1] was 6.13% (active); in assay [2], 24.1% (inactive); in [3], 86.1% (inactive); in [4] it was 62.6% (inactive); in assay [5], 61% (inactive); in assay [6] it was 61.7% (inactive). Further, the growth is 88.2% (inactive) in assay [7], 12.9% (inactive) in assay [8], 49.5% (inactive) in [9] and 36.2% (inactive) in assay [10].

On to `CCN1C(=O)N(c2ccccc2)C2NC(=S)N(/N=C/C=C/c3ccccc3)C21` (stereo not given), for which the growth is 7.28% (active) in assay [1]; -20.1% (active) in [2]; 5.29% (active) in assay [3]; 59.7% (inactive) in assay [4]; 34.3% (inactive) in [5]; 24% (inactive) in assay [6]. Also, the growth is 20.8% (inactive) in assay [7], 8.14% (active) in assay [8], 16.1% (inactive) in assay [9] and 2.91% (active) in assay [10].

`Clc1ccc(CNc2ccc3nc(CCC4CCCCC4)[nH]c3c2)cc1`: the growth is 26.2% (inactive) in [1]; -6.18% (active) in assay [2]; 65.3% (inactive) in [3]; 53% (inactive) in [4]; 32.3% (inactive) in assay [5]; 78.9% (inactive) in assay [6]. Also, the growth in assay [7] was 45.9% (inactive); in [8], 69.6% (inactive); in assay [9], 78.8% (inactive); in [10] it was 54.7% (inactive).

On to `CN(C)CCCn1c2c(c3ccc(N4CCNCC4)cc3c1=O)C(=O)c1ccccc1-2`, for which the growth in [1] was -16.4% (active); in [2], -32.4% (active); in [3], -8.9% (active); in assay [4], 16.5% (inactive); in [5], -22.9% (active); in assay [6], 6.3% (active). Also, the growth was 5.77% (active) in assay [7], -0.802% (active) in assay [8], 49.1% (inactive) in assay [9] and -13.8% (active) in assay [10].

As to `Nc1ccc(-c2nc3ccc4[nH]ncc4c3c3c2CCCC3)cc1F`, the growth was 10.8% (inactive) in assay [1]; 27.3% (inactive) in assay [2]; 32.2% (inactive) in assay [3]; 56.8% (inactive) in assay [4]; 50.2% (inactive) in [5]; -28.3% (active) in assay [6]. Moreover, the growth in assay [7] is 10.9% (inactive); in assay [8] it was 37.3% (inactive); in assay [9], 17.1% (inactive); in assay [10], 35.6% (inactive).

For the compound `CC(=O)N1N=C(c2ccc(Nc3nc(Nc4ccc(F)cc4)nc(Nc4ccc(F)cc4)n3)cc2)CC1c1ccccc1` (stereo not given), the growth is 23.3% (inactive) in assay [1]; 33.9% (inactive) in assay [2]; 83% (inactive) in assay [3]; 72.3% (inactive) in [4]; 95.3% (inactive) in assay [5]; 89.2% (inactive) in assay [6]. Further, the growth was 117% (inactive) in [7], 141% (inactive) in assay [8], 94.8% (inactive) in assay [9] and 72.8% (inactive) in [10].

As to `O=C1C=C(Nc2ccccc2)c2ncccc2C1=O`, the growth in assay [1] is -28.2% (active); in assay [2], -40.7% (active); in [3], -92.7% (active); in assay [4], -90.3% (active); in [5] it was -95.2% (active); in assay [6] it was -91.1% (active). Besides, the growth in assay [7] was -66.7% (active); in assay [8] it was -74.6% (active); in assay [9], -8.31% (active); in [10], -24.8% (active).

Turning to `COc1ccc(C2Nc3nc(SC)nc(N)c3N=C3c4ccccc4CCC32)cc1` (stereo not given), the growth in assay [1] is 66% (inactive); in [2], 67.5% (inactive); in [3] it was 70.5% (inactive); in assay [4] it was 107% (inactive); in [5], 53.9% (inactive); in assay [6] it was 97% (inactive). The growth in assay [7] is 55.2% (inactive); in assay [8], 65.2% (inactive); in assay [9] it was 97.1% (inactive); in [10], 56.2% (inactive).

Turning to `CN(C)C1CCN(C(=O)c2ccc(NC(=O)Nc3ccc(-c4nc(N5CCOCC5)c5cccn5n4)cc3)cc2)CC1`, the growth in assay [1] was 8.47% (active); in [2] it was -20.8% (active); in [3] it was -0.587% (active); in [4] it was -0.314% (active); in assay [5], -26.9% (active); in [6], -30.8% (active). The growth is -26.4% (active) in [7], -12% (active) in [8], -32.6% (active) in assay [9] and 85.1% (inactive) in assay [10].

`CCOc1ccc(N2C(N)=NC(N)=NC2(C)C)cc1`: the growth was 5.52% (active) and 92.7% (inactive) in assay [1]; -4.32% (active) and 90% (inactive) in assay [2]; 25.8% (inactive) and 91.2% (inactive) in assay [3]; 55.6% (inactive) and 100% (inactive) in [4]; 42.4% (inactive) and 108% (inactive) in assay [5]; 15.7% (inactive) and 80.1% (inactive) in assay [6]. Moreover, the growth in [7] was 45.7% (inactive) and 80.8% (inactive); in [8] it was -35.8% (active) and 107% (inactive); in [9] it was 35.9% (inactive) and 96% (inactive); in assay [10] it was 9.74% (active) and 101% (inactive).

For `N#Cc1ccccc1OCC(=O)Nc1nc2c(s1)COc1ccccc1-2`, the growth in [1] was -19.5% (active); in assay [2], 96.8% (inactive); in assay [3], 106% (inactive); in [4] it was 85.4% (inactive); in assay [5], 99.1% (inactive); in [6], 94.7% (inactive). Moreover, the growth was -3.12% (active) in assay [7], 110% (inactive) in assay [8], 99.7% (inactive) in assay [9] and 104% (inactive) in assay [10].

With `BrC1=C(Br)C(Br)(Br)C(Br)=C1Br`, the growth in assay [1] was 9.34% (active); in assay [2], 20.8% (inactive); in assay [3], 62.8% (inactive); in [4], 97.2% (inactive); in assay [5], 104% (inactive); in assay [6], 108% (inactive). For the same compound, the growth in [7] is 98.3% (inactive); in [8], 104% (inactive); in [9], 118% (inactive); in [10] it was 75.2% (inactive).
